# FBPA coupling cs – counter-screen for Giardia aldolase inhibitors: coupling enzyme system; coupling enzyme system counterscreen, AmpLite Red fluorescence; activity change, negative = inhibition, % at 58.2 µM, hits read low; hit rate 0.67% among 290,000; AID 2472; in the data active means activity change below about -30%
#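 Activity here indicates interference with the coupling reaction, not aldolase inhibition. Compounds at 57.5 uM final met coupling enzymes for 10 min at RT; substrate and AmpLite Red detection followed, with a 525/598 nm fluorescence read after 20 min.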
# USP1-UAF1 inh – USP1/UAF1 (human) deubiquitinase inhibition; AID 743255; Potency, µM (series often up to 57.1 µM), for the others: top-dose activity change, negative = inhibition, usual class: inhibitors; hit rate 0.23% among 390,000; recombinant USP1/UAF1, Ub-Rhodamine cleavage fluorescence; O94782; active means well fitted inhibition curve with a large enough effect; inconclusive means small, poorly fitted or top-dose-only effect; inactive means no such curve, though single readings can be large or run the other way; further: potency means the concentration at half of the fitted maximal effect; nearly all actives have a fitted effect of over 60% in size
#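 USP1/UAF1 complex at 1 nM was preincubated with compound for 15 min at room temperature, then Ub-Rho substrate (150nM final) was added. Fluorescence (480/540 nm) was read kinetically, 6 reads every 60 seconds.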
# KCNH2 3.1 inh – KCNH2 3.1 (human) potassium channel inhibition; U2OS KCNH2 3.1, thallium flux FluxOr; stronger effect = lower value; activity change, % (tested at about 1.8 µM); hit rate 0.95% among 340,000;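 active means maximum activity change below -70%; inconclusive means maximum activity change from -70% to -50%; inactive means maximum activity change above -50%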;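 further: thallium influx rate constant from kinetic fluorescence after stimulation buffer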
#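 Kinetic fluorescence (2 min after stimulation buffer) measures Tl+ influx through KCNH2 3.1 expressed by viral transduction in U2OS cells; the rate constant is normalized against DMSO controls serving as positive and negative references.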
# Giardia killer – Giardia lamblia killing; hit rate 0.15% among 340,000; activity change, % at 7.66 µM, hits read low; AID 540267; Giardia lamblia trophozoite viability; in the data active means activity change below about -80%; inconclusive means between about -30% and that limit;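 further: parasites exposed to compound for two days anaerobically before the ATP read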
#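 Luminescent ATP signal served as the viability read-out, measured 15-30 min after adding ATP detection reagent to trophozoites that had been incubated with compounds for 48 hrs at 37 deg C anaerobically at 100 cells/well.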
# KCNH2 WT inh – KCNH2 (human, wildtype) channel inhibition; Q12809; U2OS, BacMam KCNH2, thallium flux FluxOr; stronger effect = lower value; activity change, % at 1.84 µM; hit rate 0.37% among 340,000;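 active means maximum activity change below -70%; inconclusive means maximum activity change between -70% and -50%; inactive means maximum activity change above -50%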
# Target sequence (Q12809 whole entry, looked up): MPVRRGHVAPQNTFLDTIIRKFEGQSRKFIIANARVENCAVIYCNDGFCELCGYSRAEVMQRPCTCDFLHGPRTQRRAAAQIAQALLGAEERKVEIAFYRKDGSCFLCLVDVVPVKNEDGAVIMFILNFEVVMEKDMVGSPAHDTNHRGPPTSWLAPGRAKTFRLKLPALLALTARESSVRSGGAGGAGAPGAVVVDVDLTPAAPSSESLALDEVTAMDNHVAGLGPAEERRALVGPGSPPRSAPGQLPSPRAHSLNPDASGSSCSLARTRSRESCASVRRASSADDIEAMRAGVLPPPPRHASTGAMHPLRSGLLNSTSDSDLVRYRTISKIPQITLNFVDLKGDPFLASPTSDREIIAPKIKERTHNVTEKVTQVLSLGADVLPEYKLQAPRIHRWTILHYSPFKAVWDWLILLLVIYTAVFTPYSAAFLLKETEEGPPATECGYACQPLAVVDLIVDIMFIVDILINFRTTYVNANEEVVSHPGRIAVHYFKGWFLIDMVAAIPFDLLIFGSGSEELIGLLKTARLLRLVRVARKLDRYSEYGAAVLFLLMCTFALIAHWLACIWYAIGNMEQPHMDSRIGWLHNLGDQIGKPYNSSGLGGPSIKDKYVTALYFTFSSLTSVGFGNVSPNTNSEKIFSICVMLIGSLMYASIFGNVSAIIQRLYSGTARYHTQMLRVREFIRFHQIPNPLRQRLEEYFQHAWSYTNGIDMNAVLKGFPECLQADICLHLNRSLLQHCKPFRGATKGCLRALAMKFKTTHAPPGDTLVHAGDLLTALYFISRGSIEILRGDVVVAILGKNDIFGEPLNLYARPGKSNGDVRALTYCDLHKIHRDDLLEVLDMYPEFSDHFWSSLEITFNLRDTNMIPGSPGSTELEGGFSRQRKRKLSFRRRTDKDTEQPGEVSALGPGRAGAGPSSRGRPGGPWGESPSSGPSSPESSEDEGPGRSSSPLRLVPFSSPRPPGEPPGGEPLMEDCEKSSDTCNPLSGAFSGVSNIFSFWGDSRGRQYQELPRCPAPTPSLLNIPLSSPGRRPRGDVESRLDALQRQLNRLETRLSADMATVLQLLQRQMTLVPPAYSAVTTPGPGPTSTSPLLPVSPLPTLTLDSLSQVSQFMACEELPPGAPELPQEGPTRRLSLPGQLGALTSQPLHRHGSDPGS
#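 U2OS cells transduced with wild-type KCNH2 virus are loaded with FluxOr dye for 45 min, and thallium flux is measured in kinetic reads before and after stimulation buffer. Rate constants are normalized to DMSO controls.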
# Active calls of the source: *; ? = inconclusive; . = no result shown. Shown are actives, neighbours in structure and some others; about 1.7% of the full set was active somewhere. On the % scale 0 is the no-effect control and ±100 the full control effect.
SMILES,FBPA coupling cs,USP1-UAF1 inh,KCNH2 3.1 inh,Giardia killer,KCNH2 WT inh
Cc1ccc(OCC(=O)Nc2sc3c(c2C#N)CC(C)(C)NC3(C)C)cc1,2,-1%,-4,-5,12
CCNc1ccc2noc3c2c1C(=O)c1ccccc1-3,-5,?,-1,0,4
O=C(/C=C/c1ccc(Cl)cc1Cl)NC(=S)Nc1ccc(CN2CCOCC2)cc1,1,0%,6,-1,0
Cc1csc2nc(COC(=O)CNC(=O)c3ccc(F)cc3)cc(=O)n12,.,-27%,.,.,.
COc1ccccc1NC(=O)CN1C(=O)C(c2ccc(F)cc2)=NC1(C)C,.,-9%,.,.,.
COc1ccc(NC(=O)CCS(=O)(=O)c2cc3c4c(c2)CCN4C(=O)CC3)cc1OC,.,4%,.,.,.
CC1CCN(c2oc(-c3ccc(COc4ccc(Cl)cc4)o3)nc2C#N)CC1,.,-5%,.,.,.
CN(C)c1ccc(NC(=O)N2CCOCC2)cc1,-32*,-10%,-6,-2,3
CN(C)c1cccc2c1c(NC(=O)c1ccc(F)cc1)nn2C,-28,?,9,-1,-8
Cc1ccc(N=Cc2c(O)ccc3ccccc23)cc1F,-47*,3%,19,-11,22
CCc1ccc(CN2CCC(n3nccc3NC(=O)C3CCCC3)CC2)cc1,2,-4%,-75*,3,-30
Cc1ccc(OC(=O)C2c3ccccc3Oc3ccccc32)cc1C,2,-17%,-20,-15,-131*
CC[C@H](C)N,0,.,.,.,.
N#C/C(=C/c1ccc(N2CCCCCC2)o1)c1cccc(F)c1,-48*,25µM*,-30,-13,22
COc1ccc(OC)c(C(=O)NC(CC(N)=O)c2ccc(NC(C)C)c([N+](=O)[O-])c2)c1 (configuration not stated),-1,0%,24,5,6
CN(CC(=O)NC1CCCc2ccccc21)C1CCCCC1 (configuration not stated),1,-22%,-1,6,0
COc1ccc(NC2=C(NCCO)C(=O)c3ccccc3C2=O)cc1,-43*,25µM*,2,-19,-8
Nc1nc(NCCO)nc(N2CCCCCC2)c1[N+](=O)[O-],0,-12%,-1,-15,2
CC(=O)c1ccc(N2C(=O)C3C(C2=O)C(C(=O)c2ccc(Cl)cc2)N2CCCC32)cc1 (configuration not stated),0,18µM*,-5,-13,-2
CCOC(=O)c1cnc2ccc(C)cc2c1Nc1ccc(N(CC)CC)cc1,.,-11%,.,.,.
CC1(C)Oc2cc3c(cc2O1)OC(C)(C)O3,0,.,.,.,.
CC(C)(C)OC(=O)N1CCC(c2c(C(=O)N3CCN(c4ccccc4)CC3)cnn2-c2ccccc2)CC1,.,-7%,.,.,.
COc1ccc(OC)c(/C(C)=N/Nc2ccc(C(=O)O)cc2)c1,14,-23%,.,8,7
CCN(CC)c1nc(C#N)nc(N2CCOCC2)n1,.,.,.,2,.
Cc1ccc(S(=O)(=O)N(C)C[C@H]2OCCCC[C@@H](C)Oc3ccc(NC(=O)Cc4ccccc4)cc3C(=O)N([C@H](C)CO)C[C@@H]2C)cc1,.,-22%,7,.,10
SMILES,FBPA coupling cs,USP1-UAF1 inh,KCNH2 3.1 inh,Giardia killer,KCNH2 WT inh
COc1ccc(-n2nc3c(c2NC(=O)CC(C)C)CS(=O)C3)cc1 (configuration not stated),0,-16%,-7,16,-12
CCOC(=O)c1ccc(NC(=O)C2CCCN(c3ncnc4onc(-c5ccc(F)cc5)c34)C2)cc1 (configuration not stated),.,-24%,.,.,.
COc1ccc(C2N(S(=O)(=O)c3ccc(C)cc3)CCN2S(=O)(=O)c2ccc(C)cc2)cc1,-1,-10%,-72*,-2,-6
NC(=O)c1ccccc1NC(=O)CSc1nc2ccccc2c(=O)[nH]1,.,-15%,-4,-15,-8
CCC(c1nnc(SCCNCCO)n1CCN1CCOCC1)N(C)C (configuration not stated),3,-8%,-177*,1,-6
CC(=O)Nc1ccc(NC(=O)C/C(C)=N/NC(=O)C(=O)Nc2ccc(C)c(Cl)c2)cc1,1,-6%,-84*,5,-1
COc1ccc(/C=N/NC(=O)c2ccc(C)cc2)cc1CN1CCN(c2ccc(F)cc2)CC1,6,-2%,-108*,-29,-72*
O=C(c1cccn2c(=O)c3ccccc3nc12)N1CCN(Cc2ccc3c(c2)OCO3)CC1,-2,-14%,-12,4,25
CCCCn1c(N)c(N(CCOC)C(=O)CCS(=O)(=O)c2ccc(C)cc2)c(=O)[nH]c1=O,.,-13%,-6,.,9
COc1cccc(N/N=C/c2cccc(Br)c2O)c1,3,-5%,22,16,0
CCCCN(C(=O)Cc1ccc(S(=O)(=O)N2CCOCC2)s1)c1c(N)n(CCCC)c(=O)[nH]c1=O,.,-12%,-4,-22,-75*
CCOc1cccc(CNc2ccc(O)cc2)c1OCc1ccc(Cl)cc1,-51*,25µM*,-6,7,-25
Nc1nnc(-c2cccc([N+](=O)[O-])c2)o1,3,-27%,5,7,-92*
CCN(c1cc(C)cc(C)c1)S(=O)(=O)c1nnc(NC(=O)C2CCCCC2)s1,.,-14%,.,.,.
Cc1ccc2nc(N(Cc3cccnc3)C(=O)COc3ccccc3)sc2c1,.,-21%,.,.,.
Cc1ccc(-c2nnn3c2nc(NCc2ccc4c(c2)OCO4)c2ccccc23)cc1,.,-30%,.,.,.
CN1OC[C@@H]2CN(S(=O)(=O)c3cccc4ccccc34)[C@H](c3ccc(-c4cccnc4)cc3)C[C@@H]21,.,-28%,2,.,-3
CCOc1ccccc1OCCCC(=O)Nc1ccc(OC)nc1,-32*,-9%,-9,3,-9
O=C(Nc1ccc2cccnc2c1)c1ccc(Br)cc1,-3,2%,11,-21,-4
CCOc1cc(/C=N/NC(=O)c2ccc(CN3CCOCC3)cc2)ccc1OC,4,?,2,-3,5
COc1ccc(NC(=S)Nc2cccc3cnccc23)cc1,-37*,-25%,17,-9,33
O=C(CNC(=S)N(CCCN1CCOCC1)Cc1cccs1)N1CCOCC1,6,7%,9,25,5
Oc1ccc(C=Nc2cccc3ncccc23)c(O)c1,-37*,-9%,-16,-2,-15
CC(C)C1N(C(=O)N(C)C)CCN1S(=O)(=O)c1ccccc1 (configuration not stated),-1,-22%,-141*,-2,10
COc1ccc(OC)c(CNC(=O)c2ccc3c(c2)c(C)c(C)n3Cc2ccc(Cl)cc2)c1,.,5%,.,.,.
CCc1cc[n+](-c2nc([O-])sc2C=O)cc1,-38*,-14%,-1,5,2
